Data on 25 molecules can be found in article PMC12136788.

Numbering of substitutions follows the chain as printed. Whole data set: some 5,800 sequences, median “enrichment r” near 0.54, cut for the highest 2% near 16. The sample as a whole holds a higher share of the highest values than the screen did.

B1: ENSG00000136451:be:win_1501|CDS_3pUTR|ENSG00000136451|bound_else_gene|NA|bound_elsewhere_windowed (ssRNA)
RNA: GGGAGUUCUACAGUCCGACGAUCGCAAUGAGACCUGUAGAGAGCAUGCCUUUCUUGCCCCAAGCUUUGCCUACAUCACCGCCUUGGUAAACAGUAUUAUAAAAUCAAAAUAUGGGUAAAAGUAAAUAUUUACCAGCAACUUAACAACAGAGGAUUGAGCAUCA
B2: chr8:41262032:41262394:-|3pUTR|ENSG00000104332|msi1|total|mutant (ssRNA)
RNA: GGGAGUUCUACAGUCCGACGAUCGGCCGUUCUGACCUGUUGCCAGCAGAUACACAGGACAUGGAUGAAAUUCCCGUUUCCUCCCGUUUCUUCCUGCCGUACUCCUCUUUCCGAUCCUAAGUCUCUUACAAAAGCUUUGAAUACCAACAGAGGAUUGAGCAUCA
B3: chr1:6522505:6522606:-|3pUTR|ENSG00000162408|msi1|FALSE|unique (ssRNA)
RNA: GGGAGUUCUACAGUCCGACGAUCCUGGGAUUACAGGCGUGAGCCACUGCGCCUGGCCUGAAGCUAUUCUUUACAAAAGCUCUUAGUUUUUGUUUGUUUGUUUGUUUUUUUCUUUUGCGACGGACUCUCUGUCGCCAAGGCUGGCAACAGAGGAUUGAGCAUCA
B4: chr12:95077336:95077437:-|3pUTR|ENSG00000180263|msi1|FALSE|unique (ssRNA)
RNA: GGGAGUUCUACAGUCCGACGAUCUCCUCAUUGACCCAUCCGCAUCUCUGUUUAUCCAAGACUUCUCUGUGAUAGCUGACCCUUAGUCUUUCUCUCCCCUAUUCCUCCAGACUAGAUCCUGUCUCCUUCCUGCAGCCCCGACACCAACAGAGGAUUGAGCAUCA
B5: chr2:121605696:121605828:-|CDS|ENSG00000074054|unk|total|mutant (ssRNA)
RNA: GGGAGUUCUACAGUCCGACGAUCGACCGACUAUUUCUCAGACAAACAGAAGUCUGCUGACCUUGAGCAUGACCAGACCAUGUCCGAUAAACUUGUGGAUGGACUUGCUACCUCUUGGGUGAACUCCCGCAAUUACAAGGUAAGCAACAGAGGAUUGAGCAUCA
B6: chr10:24583932:24584033:-|3pUTR|ENSG00000107863|unk|total|mutant (ssRNA)
RNA: GGGAGUUCUACAGUCCGACGAUCAACAAAAGUGCCUCAUCAUAAAAAUACAGUUGGUUUUCCGGGUGCCAUAUUGUUAAAAUCCGAUAACUUACUUACAUUGAAUAAACGAAUGCGUUUUAUUGGUAACAGAUAUCAUUACAUCAACAGAGGAUUGAGCAUCA
B7: chr5:171862525:171862626:-|3pUTR|ENSG00000072803|msi1|FALSE|unique (ssRNA)
RNA: GGGAGUUCUACAGUCCGACGAUCGACAGUGCAUGGAAAGGACGUUGGCAUCCAAUUGGCACUCCUUCUCCCUUAUUCAAUAUUAGGUUUGAUUUGCCCUUCGCCAUUGUUUCCAAAGAUCAAGGAAUGUCAAUAACAUUUUAACAACAGAGGAUUGAGCAUCA
B8: chr7:56101660:56101848:-|3pUTR|ENSG00000106153|msi1|FALSE|unique (ssRNA)
RNA: GGGAGUUCUACAGUCCGACGAUCUGGAGAGAUGGAAAAUCAGCUCUCAUAACUAAGUUAAUUUAGUAUAAAAAUAGAAUUGAUAGUGAGGGUAUAAAGUGUAACCAUCAGUUAAACCUCUCCUGUCAUUCCUGGCUUCCUUGCCAACAGAGGAUUGAGCAUCA
B9: chr7:101137467:101137738:+|3pUTR|ENSG00000106366|msi1|FALSE|unique (ssRNA)
RNA: GGGAGUUCUACAGUCCGACGAUCGUUAAAAGAUGGUAAACCAGAUCUGUCUCCAAGACCUUGGCCUCUCCUUGGAGGACCUUUAGGUCAAACUCCCUAGUCUCCACCUGAGACCCUGGGAGAGAAGUUUGAAGCACAACUCCCCAACAGAGGAUUGAGCAUCA
B10: chr14:74942539:74942640:-|3pUTR|ENSG00000119630|msi1|total|mutant (ssRNA)
RNA: GGGAGUUCUACAGUCCGACGAUCGUGUAUUUAUUACCGUCACACUCUUCAGUGACUCCUGCUGGUACCUGCCCUCUAUUUAUCCGCCAACUGUUUCCCUGCUGAAUGCCUCGCUCCCUUCAAGACGAGGGGCAGGGAAGGACACAACAGAGGAUUGAGCAUCA
B11: chr1:151048051:151048152:+|CDS|ENSG00000143443|unk|FALSE|unique (ssRNA)
RNA: GGGAGUUCUACAGUCCGACGAUCGACCGCCUGGCUGGACCAGCGGCUGCCGAGCUCUUGGCCGCCACGGUGUCCACCGGCUUUAGCCGGUCGUCCGCCAUUAACGAGGAGGAUGGGUCUUCAGAAGAGGGGGUUGUGAUUAAUCAACAGAGGAUUGAGCAUCA
B12: chrX:65741840:65741941:+|3pUTR|ENSG00000147065|msi1|total|mutant (ssRNA)
RNA: GGGAGUUCUACAGUCCGACGAUCAAAUUGUUUUUGGAGGGGUUUAUGCUCAAUCCAUGUUCUAUUUCAGUGCCAAUAAAAUUCCGGAAGACUUCACAGUGACUCAAUCGUUCUUUGUGGUAUGAGUGGGCCGCUGUAAGAUAUCAACAGAGGAUUGAGCAUCA
B13: chr12:106067485:106067586:-|CDS|ENSG00000074590|msi1|FALSE|unique (ssRNA)
RNA: GGGAGUUCUACAGUCCGACGAUCCCUGAAGAAGCGAAGCAACAGCGAGCAUCGCUCUCACAGCACUGGCUUCAUUGAAGGUGUAGUUGGUCCUGCCUUACCCUCUACUUUCAAGAUGGAGCAGGACUUGUGCAGGACUGGCGUCAACAGAGGAUUGAGCAUCA
B14: chrX:131089436:131089558:+|3pUTR|ENSG00000147256|unk|total|mutant (ssRNA)
RNA: GGGAGUUCUACAGUCCGACGAUCGGGAAACCUCAAGUGCCGGUCUAAUCCGUGUUUCUGGGAUCCAAAGUCCGAGGAAAAUUCCGAUUUUAUUGCCUGGAUCUGCUUUAAAGACAAUUGGUGUUUACACCCUCUUGUCAGCAACAACAGAGGAUUGAGCAUCA
B15: chr7:2728618:2728646:-|3pUTR|ENSG00000146535|msi1_unk|FALSE|overlapping (ssRNA)
RNA: GGGAGUUCUACAGUCCGACGAUCUUUAAUUUCACUGUUAAUCCUUAUUGUCUUUUUUAUUAAGAUGUUGGAAAAGCAGGAGGUAGUUGUGCCUCAAUUAUUGCAAAAAUGUAACAAUAAAGUUCCUCAAAAUAAGAUCUGUUCCAACAGAGGAUUGAGCAUCA
B16: ENSG00000136451:be:win_1601|3pUTR|ENSG00000136451|bound_else_gene|NA|bound_elsewhere_windowed (ssRNA)
RNA: GGGAGUUCUACAGUCCGACGAUCAAUAUUUACCAGCAACUUAACUUUUAGUUGAUUAAAGCAAAAAGUAAACCAUGAAAUUGGGAGAUUUUAUUACAUUAGUUAAUAAGAGUGUGGUAGCAUUUUUCUCCAAUUUGGCUGGGACAACAGAGGAUUGAGCAUCA
B17: chrX:131089436:131089558:+|3pUTR|ENSG00000147256|unk|FALSE|unique (ssRNA)
RNA: B14 RNA with C39U, C40A, C49U, C50A, C71U, C72A, C83U, C84A
B18: chr4:168926953:168927063:+|3pUTR|ENSG00000129116|msi1_unk|total|mutant (ssRNA)
RNA: GGGAGUUCUACAGUCCGACGAUCCAAAAGAGUUUUCUAACAAGGUUAAUACCUCCGUUCUUAACAUUUUUUUUCUUUAUGUGCCGUGUUUUCAUGCUACCUUGGCCGGAAACUUAUUUACAAACCAUAUUAAAAGGCUAAUUUCAACAGAGGAUUGAGCAUCA
B19: chr12:7729382:7729740:-|three_prime_utr|ENSG00000198178|control|control|control (ssRNA)
RNA: GGGAGUUCUACAGUCCGACGAUCAUCUACAUAUAAAUGAAAUAUUCUCCCUGGAAAUGUGUUUGGGUUGGCAUCCACCGUUGUAGAAAGCUAAAUUGAUUUUUUAAUUUAUGUGUAAGUUUUGUACAAGGAAUGCCCCUAAAACAACAGAGGAUUGAGCAUCA
B20: chr20:53567570:53567671:-|3pUTR|ENSG00000171940|unk|FALSE|unique (ssRNA)
RNA: GGGAGUUCUACAGUCCGACGAUCUCACAAGCUGAGCCAUAUGUACAUAAUCUAGAUUUUGUUUUCAUAGUUUUGCACUUUUAUAGCCUAUUUUUGAAGAUUAACACAUUUGCAAGAUGAUUGACUCAAUCUUUGCCUAAUCCACAACAGAGGAUUGAGCAUCA
B21: chr12:98549714:98549829:+|3pUTR|ENSG00000120802|unk|FALSE|unique (ssRNA)
RNA: GGGAGUUCUACAGUCCGACGAUCGAAGAUGUAUAUUUAGACCAGCACACAAUUUUGAUUUCAAUUAGCCUUAUUCUAAUAUUUAGCUUUUAGAUCUUUCAUACACAUUUUCACGUACUUUGCAAUUGAGACCAGAAAGACUUGCAACAGAGGAUUGAGCAUCA
B22: chr12:98549714:98549829:+|3pUTR|ENSG00000120802|unk|total|mutant (ssRNA)
RNA: B21 RNA with U37C, A38C, U65C, A66C, U83C, A84C, U90C, A91C
B23: chr4:168926953:168927063:+|3pUTR|ENSG00000129116|msi1_unk|FALSE|overlapping (ssRNA)
RNA: B18 RNA with C54U, C55A, C83U, C84A, C105U, C106A
B24: chr4:185586528:185586629:-|3pUTR|ENSG00000154556|msi1|FALSE|unique (ssRNA)
RNA: GGGAGUUCUACAGUCCGACGAUCAUCCAUAUGAUAUGUUGUACAUUUUAUGGAAAUGUAAUAGAAUCUCACACAUUAUUUUAUAGAAAUAGAGUACAGAAGCAUCACAAGUAUUAAAGUUGGUUUUAGCAAGGAUUAGGAUUACAACAGAGGAUUGAGCAUCA
B25: chr4:185586528:185586629:-|3pUTR|ENSG00000154556|msi1|total|mutant (ssRNA)
RNA: B24 RNA with U61C, A62C, U83C, A84C, U89C, A90C, U126C, A127C, U136C, A137C

Sequence of MSI1 full-length (Q61474 whole entry): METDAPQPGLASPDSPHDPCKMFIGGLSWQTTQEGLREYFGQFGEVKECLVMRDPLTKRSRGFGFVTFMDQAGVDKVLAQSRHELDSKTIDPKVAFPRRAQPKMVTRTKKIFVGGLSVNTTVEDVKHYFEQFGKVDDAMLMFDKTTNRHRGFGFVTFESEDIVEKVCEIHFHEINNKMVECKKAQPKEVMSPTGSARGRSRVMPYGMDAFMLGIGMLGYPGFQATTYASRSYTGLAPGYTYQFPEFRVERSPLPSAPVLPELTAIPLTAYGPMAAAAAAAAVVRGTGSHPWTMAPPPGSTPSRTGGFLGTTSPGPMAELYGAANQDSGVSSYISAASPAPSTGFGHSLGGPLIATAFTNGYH

The test has as its target MSI1 full-length (mouse, UniProt Q61474 1-362). Kind of test: nsRBNS (natural sequence RNA bind-n-seq); RBNS binding buffer (assumed for nsRBNS): 25 mM Tris pH 7.5, 150 mM KCl, 3 mM MgCl2, 0.01% Triton X-100, 500 ug/ml BSA, 20 U/ml SUPERase-In, 4 C; UNK is unkempt and MSI1 is Musashi-1; names of the RNAs are library labels; protein concentration not given here; high values mean tight binding.
Molecule B1 yielded a binding signal of 0.827 enrichment R.

Regarding B2, the binding signal turned out to be 0.417 enrichment R.

Turning to B3, the binding signal came out at 0.372 enrichment R.

Molecule B4 returned a binding signal of 1.24 enrichment R.

Take B5: the binding signal was 0.532 enrichment R.

B6 came in with a binding signal of 0.389 enrichment R.

In turn, B7 registered a binding signal of 0.699 enrichment R.

B8 registered a binding signal of 5.86 enrichment R.

For B9, the binding signal amounted to 0.316 enrichment R.

B10 yielded a binding signal of 0.338 enrichment R.

In the case of B11, the binding signal was determined as 0.497 enrichment R.

Regarding B12, the binding signal stood at 0.205 enrichment R.

Molecule B13 displayed a binding signal of 0.282 enrichment R.

The molecule B14 came in with a binding signal of 0.224 enrichment R.

With B15, the binding signal worked out at 0.334 enrichment R.

As to B16, the binding signal turned out to be 1.37 enrichment R.

With B17, the binding signal was determined as 20.8 enrichment R.

As to B18, the binding signal stood at 0.747 enrichment R.

B19: the binding signal was 0.681 enrichment R.

B20 showed a binding signal of 4.98 enrichment R.

Molecule B21 registered a binding signal of 23.7 enrichment R.

For B22, the binding signal came to 0.832 enrichment R.

The molecule B23 gave a binding signal of 20 enrichment R.

B24 returned a binding signal of 34.5 enrichment R.

The molecule B25 yielded a binding signal of 0.725 enrichment R.
